# Results: the OligoGym collection
# Assays:
# Assay in all cases: pooled miR-30 sensor sort-seq; sequence = guide strand
# Details in all cases: shRNA
# ANG = molecular target: ANG
# ANK1 = molecular target: ANK1
# ANKRD22 = molecular target: ANKRD22
# AP3B1 = molecular target: AP3B1
# APOBEC3A = molecular target: APOBEC3A
# ARHGAP18 = molecular target: ARHGAP18
# ARHGAP21 = molecular target: ARHGAP21
# ARF4 = molecular target: ARF4
# ARHGAP30 = molecular target: ARHGAP30
# ARPC4 = molecular target: ARPC4
# ASCL1 = molecular target: ASCL1
# ASNSD1 = molecular target: ASNSD1
# ASPRV1 = molecular target: ASPRV1
# ASF1A = molecular target: ASF1A
# Note: reference of the scale not given here.
sequence,measurement,setting,value
TGTACCTGGAGTTATCCTGAGC,sensor-assay potency score (higher = more potent),ANG,-1.14
TCACTGACTAACACGAAACTGG,sensor-assay potency score (higher = more potent),ANK1,-0.214
TTAGTGACAAGCTCATCCGGGA,sensor-assay potency score (higher = more potent),ANK1,-0.401
TCACAAGCAACAACAACGTTTC,sensor-assay potency score (higher = more potent),ANG,-0.587
TCTGTGAGGGTTTCCATTCTTG,sensor-assay potency score (higher = more potent),ANG,-0.487
TTCATCTTCCGAGACATCCAGG,sensor-assay potency score (higher = more potent),ANK1,-0.548
TTGGTCTTGGTTTCTATCTGGG,sensor-assay potency score (higher = more potent),ANK1,-0.274
TAGAATGATTTCTTTGTGCAGA,sensor-assay potency score (higher = more potent),ANK1,-0.0456
TTTTGAGGTTGACATTAGCATT,sensor-assay potency score (higher = more potent),ANKRD22,-1.7
TCGGTGACCGCGTCGATCGAGG,sensor-assay potency score (higher = more potent),ANK1,-1.26
TTGACTTTGGCTTTGTTCTGGA,sensor-assay potency score (higher = more potent),ANK1,0.642
TGGACAAGTCTATCTGTCGAAC,sensor-assay potency score (higher = more potent),ANK1,-1.67
TAAATTTTTTCTTCACAGCATA,sensor-assay potency score (higher = more potent),ANKRD22,-1.16
TTCTCTTCATCAACATCCCTGG,sensor-assay potency score (higher = more potent),ANK1,-0.331
TATCTGTCGAACCACCTTGCGA,sensor-assay potency score (higher = more potent),ANK1,-1.29
TCGTATTGCAACAGGAGCCGGA,sensor-assay potency score (higher = more potent),ANK1,-0.769
TTGTCTTTGATACCATGAGGAA,sensor-assay potency score (higher = more potent),ANKRD22,-1.48
TTGGTGACGGCATTCTCCGGGA,sensor-assay potency score (higher = more potent),ANK1,-0.46
TAAACCTTCAAGATCAGCCATC,sensor-assay potency score (higher = more potent),AP3B1,-0.757
TATTCTGAGAATATTGAGCATA,sensor-assay potency score (higher = more potent),APOBEC3A,-1.17
TGTGGATCCATCAAGTGTCTGG,sensor-assay potency score (higher = more potent),APOBEC3A,-0.129
ATTTGTACTCTTATCTTGCTTT,sensor-assay potency score (higher = more potent),ARHGAP18,0.153
TTTCTTTTGATTCTCTCTGTTG,sensor-assay potency score (higher = more potent),ARHGAP18,-0.646
TTGTTGAGTCACTAGTAGCTGA,sensor-assay potency score (higher = more potent),ARHGAP21,-0.152
TTGTATATCAATATCAGCCATT,sensor-assay potency score (higher = more potent),ARHGAP21,-0.872
TTCTATCCAATAGTCTTCCATA,sensor-assay potency score (higher = more potent),ARHGAP18,-1.16
TATCTGACTTGAATCTAGCTGA,sensor-assay potency score (higher = more potent),ARHGAP21,0.41
AATTTTGTTGTAACAAGCCTAG,sensor-assay potency score (higher = more potent),ARF4,-0.535
TTTAGTATCATTGTGACACTGT,sensor-assay potency score (higher = more potent),ARHGAP21,0.875
TTTTCTGCAGCTCATCTGCTAC,sensor-assay potency score (higher = more potent),ARF4,-0.921
TTTCATTGCAAACACACACTGC,sensor-assay potency score (higher = more potent),ARHGAP21,-0.187
TTCTCCTTTCTTGAGAGTCTGG,sensor-assay potency score (higher = more potent),ARHGAP18,-0.587
TTATTTTTTGAGACCTCGCAGG,sensor-assay potency score (higher = more potent),ARHGAP21,-0.693
TTGGTTTACAATAAACTTGGGA,sensor-assay potency score (higher = more potent),ARHGAP18,0.294
TGAATCTTGCTACACATTGCAC,sensor-assay potency score (higher = more potent),ARHGAP30,-1.12
TAGAGTTGGGCACTACAGCTGC,sensor-assay potency score (higher = more potent),ARHGAP30,-0.34
AAGAGGATCGAGAAGCTCGGGA,sensor-assay potency score (higher = more potent),ARHGAP30,-0.319
TTAAACTATCTAATCTTTCTTG,sensor-assay potency score (higher = more potent),ARHGAP21,0.206
TTATTCTGAGACATTGACCTTC,sensor-assay potency score (higher = more potent),ARHGAP30,0.266
TAGGTCATCATAGGCACTCAGG,sensor-assay potency score (higher = more potent),ARHGAP30,-1.26
TTAATCTGGATTTAAAAGGGAC,sensor-assay potency score (higher = more potent),ARHGAP30,-0.482
TGCACAGCTCTTTAGCACCTGG,sensor-assay potency score (higher = more potent),ARHGAP30,-0.978
TAGACTTCCACTATCTGACTTG,sensor-assay potency score (higher = more potent),ARHGAP21,0.173
TTTATCTGTCATTTCACTGATG,sensor-assay potency score (higher = more potent),ARF4,-0.303
TAAACTGCGACACAGATCCCAC,sensor-assay potency score (higher = more potent),ARHGAP21,-0.61
TTGCACTCGAATCACTCCCTGA,sensor-assay potency score (higher = more potent),ARHGAP18,-0.442
TTCTGTTACGAAGAGACTGAAG,sensor-assay potency score (higher = more potent),ARF4,-1.25
TTATTTACACTCTTGACTCAGC,sensor-assay potency score (higher = more potent),ARHGAP18,-0.0105
TAAACTATCTAATCTTTCTTGT,sensor-assay potency score (higher = more potent),ARHGAP21,0.258
TAAATCTGAAGTACCAGCGTTT,sensor-assay potency score (higher = more potent),ARHGAP21,0.202
TTTATTTACACTCTTGACTCAG,sensor-assay potency score (higher = more potent),ARHGAP18,0.18
TTCCACATTAAAACCAATGGTA,sensor-assay potency score (higher = more potent),ARF4,-0.547
TTTGACAACAACCACCTCTTGA,sensor-assay potency score (higher = more potent),ARHGAP18,0.34
TTCTATTGGATAACAAATCTAC,sensor-assay potency score (higher = more potent),ARHGAP21,-0.588
TTGTGTCGGAGACAAGTTCAGG,sensor-assay potency score (higher = more potent),ARHGAP30,-1.32
TCTTGCTACACATTGCACTGGG,sensor-assay potency score (higher = more potent),ARHGAP30,0.852
TTTGCTTCTAGTTCTTGGCAAA,sensor-assay potency score (higher = more potent),ARHGAP18,-1.24
TAAAAACACAATGCTTTCCTGT,sensor-assay potency score (higher = more potent),ARHGAP18,0.106
TTCTCCATAACTTTGATGGTGG,sensor-assay potency score (higher = more potent),ARHGAP18,-0.384
TTGTTGGATTTATCCTCCCTGT,sensor-assay potency score (higher = more potent),ARHGAP30,-0.894
TTTGGCACAGTCAACCTCCAGG,sensor-assay potency score (higher = more potent),ARHGAP30,-0.36
TTGACCTTCACTAGAGTGGGAC,sensor-assay potency score (higher = more potent),ARHGAP30,-0.00464
TTTCACAGCAATGCTGACCCGG,sensor-assay potency score (higher = more potent),ARPC4,-0.244
TTGGAGTGCAAAGATACTGTTC,sensor-assay potency score (higher = more potent),ASCL1,0.084
TTCTTCAATAATATTCTCCCTA,sensor-assay potency score (higher = more potent),ASNSD1,0.32
TTTGTCATCAACAGCAGCTTGA,sensor-assay potency score (higher = more potent),ASPRV1,-0.258
TTACTCATCTTCTTGTTGGCCG,sensor-assay potency score (higher = more potent),ASCL1,0.746
TAAACCATTTGTACAAAACTTC,sensor-assay potency score (higher = more potent),ASCL1,-0.297
TTGCTTGGGCGCTGACTTGTGA,sensor-assay potency score (higher = more potent),ASCL1,-0.493
TTGGATTACTGCTCTCTGCATC,sensor-assay potency score (higher = more potent),ASF1A,-0.437
TGAAATACAAACATATGCCTTC,sensor-assay potency score (higher = more potent),ASF1A,0.343
TAAACCAATGTCTACAGCTTAT,sensor-assay potency score (higher = more potent),ASCL1,-1.49
TAAAACAGAGTCTAAAACTTGA,sensor-assay potency score (higher = more potent),ASF1A,-0.0289
TATTAGGACTGTCAGCAGCAGC,sensor-assay potency score (higher = more potent),ASNSD1,-1.12
TTACATAATAGCCAACTCTAAT,sensor-assay potency score (higher = more potent),ASF1A,-1.16
TTCTAGAAGAAATTCGACCCAG,sensor-assay potency score (higher = more potent),ASNSD1,-0.284
AATACATTAACAACATTTCTAT,sensor-assay potency score (higher = more potent),ASCL1,-0.252
TAAGATTATATAGTAAGTCCTC,sensor-assay potency score (higher = more potent),ASNSD1,-0.501
TTGAAGCTTAGAAAAGTCTGGT,sensor-assay potency score (higher = more potent),ASF1A,-0.243
TTGAACAGTATTTAATAACATC,sensor-assay potency score (higher = more potent),ASCL1,-1.14
TTTCTTGACTGCTACACTCAGG,sensor-assay potency score (higher = more potent),ASNSD1,-0.64
TATAAAGTAAGACACATTGGTG,sensor-assay potency score (higher = more potent),ASCL1,-0.186
TTGACCAACTTGACGCGGTTGC,sensor-assay potency score (higher = more potent),ASCL1,0.134
TCGAAGGTGATCTCGAACTGGA,sensor-assay potency score (higher = more potent),ASF1A,-0.487
TAATTTTCCATTCCAAGTCTTC,sensor-assay potency score (higher = more potent),ASF1A,-0.557
TTTTTCACCAATTCCTCGGGGT,sensor-assay potency score (higher = more potent),ASNSD1,0.495
TAAGTTTGTAATAAAACAGTAA,sensor-assay potency score (higher = more potent),ASCL1,-0.00305
TTAGATGCCAAAATATTCCTTT,sensor-assay potency score (higher = more potent),ASF1A,0.414
TAAATCTTGACTGAAATGCTCA,sensor-assay potency score (higher = more potent),ASNSD1,-0.203
TAATAAATTCTTGTCCTCGATA,sensor-assay potency score (higher = more potent),ASF1A,-1.01
